From PubChem BioAssay (EPA / NIEHS)
Inconclusive results are not listed. Activity calls are given as the source filed them. Rule for the calls: active = hit-call score of the fitted dose curve at least 0.9, where 1 is the maximum; inconclusive = response in the unintended direction; inactive = score below 0.9.

Columns and labels:
[1] = molecular target: human AKT serine/threonine Kinase 1 (AKT1), AKT1 (gene 207) (UniProt P31749); experiment: NVS_ENZ_hAKT1: NovaScreen (NVS) Enzymatic Assay for human AKT serine/threonine Kinase 1 (AKT1) (AID 2283138)
Summary of the method: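 Recombinant AKT1, specific substrate, cell-free; 1 h; fluorescence intensity/electrophoretic mobility shift. Duplicate single-point 25 uM, then singleton CRC max 50 uM. DMSO = negative control/baseline; signal loss = inhibition.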

[2] = molecular target: human Caspase 2 (CASP2), CASP2 (gene 835) (UniProt P42575); experiment: NVS_ENZ_hCASP2: NovaScreen (NVS) Enzymatic Assay for human Caspase 2 (CASP2) (AID 2283135)
Summary of the method: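 E. coli-expressed enzyme in a cell-free protease assay, fluorescence read 1 h after dosing. Compounds at 25 uM in duplicate, with concentration-response up to 50 uM for hits; loss of signal against DMSO baseline.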

[3] = molecular target: human Ephrin type-A Receptor 1 (EphA1), EPHA1 (gene 2041) (UniProt P21709); experiment: NVS_ENZ_hEphA1: NovaScreen (NVS) Enzymatic Assay for human Ephrin type-A Receptor 1 (EphA1) (AID 2283158);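 note: activity is signal loss versus DMSO meaning EphA1 kinase inhibition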
Summary of the method: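 Recombinant kinase, fluorescent substrate, mobility-shift separation, fluorescence read at 1 h. Single-point duplicates at 25 uM; hits (e.g., ≥30% inhibition) run singleton concentration-response, max 50 uM. DMSO = negative control/baseline.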

[4] = molecular target: human Casein Kinase 1-delta (CK1D), CSNK1D (gene 1453) (UniProt P48730); experiment: NVS_ENZ_hCK1D: NovaScreen (NVS) Enzymatic Assay for human Casein Kinase 1-delta (CK1D) (AID 2283148)
Summary of the method: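 Recombinant human CK1-delta, cell-free; fluorescent substrate with electrophoretic mobility-shift separation of product, read 1 h after dosing. Single 25 uM duplicate screen, then concentration-response up to 50 uM; loss of signal vs DMSO.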

[5] = molecular target: human Epidermal Growth Factor Receptor (EGFR), EGFR (gene 1956) (UniProt P00533); experiment: NVS_ENZ_hEGFR: NovaScreen (NVS) Enzymatic Assay for human Epidermal Growth Factor Receptor (EGFR) (AID 2283151)
Summary of the method: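 Cell-free kinase assay, fluorescence plus electrophoretic mobility shift separating substrate and product, read 1 hour after dosing; loss of signal vs DMSO. Duplicate screen at 25 uM, then concentration-response to 50 uM.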

[6] = molecular target: human Acetylcholinesterase (AChE), ACHE (gene 43) (UniProt P22303); experiment: NVS_ENZ_hAChE: NovaScreen (NVS) Enzymatic Assay for human Acetylcholinesterase (AChE) (AID 2283129)
Summary of the method: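 Cell-free colorimetric enzyme-activity assay; compounds read 0.33 hour after dosing, loss of signal vs DMSO baseline. Primary screen in duplicate at 25 uM single concentration, with active compounds retested in concentration series.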

[7] = molecular target: human Esterase Plasma (ES), BCHE (gene 590) (UniProt P06276); experiment: NVS_ENZ_hES: NovaScreen (NVS) Enzymatic Assay for human Esterase Plasma (ES) (AID 2283157)
Summary of the method: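 Cell-free enzyme assay using esterase extracted from human plasma; colorimetric absorbance read 0.25 hour after dosing. Single-concentration duplicate screen at 25 uM, then concentration-response up to 50 uM; loss of signal scored against DMSO baseline.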

[8] = molecular target: human Caspase 5 (CASP5), CASP5 (gene 838) (UniProt P51878); experiment: NVS_ENZ_hCASP5: NovaScreen (NVS) Enzymatic Assay for human Caspase 5 (CASP5) (AID 2283137)
Summary of the method: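 E. coli-derived enzyme, cell-free, 2 h incubation, fluorescence intensity. 25 uM duplicate single-point; hits → concentration series to 50 uM. DMSO baseline, positive/negative controls on every plate.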

[9] = molecular target: human Dual Specificity Protein Phosphatase 3 (DUSP3), DUSP3 (gene 1845) (UniProt P51452); experiment: NVS_ENZ_hDUSP3: NovaScreen (NVS) Enzymatic Assay for human Dual Specificity Protein Phosphatase 3 (DUSP3) (AID 2283152);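 note: phosphatase activity of recombinant human DUSP3 on a fluorogenic substrate without cells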
Summary of the method: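 Cell-free assay with recombinant human DUSP3 and fluorogenic substrate, read by fluorescence intensity. Primary screen ran duplicate at 25 uM; actives followed up in concentration series; loss of signal versus DMSO scored.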

[10] = molecular target: human Beta-secretase (BACE), BACE1 (gene 23621) (UniProt P56817); experiment: NVS_ENZ_hBACE: NovaScreen (NVS) Enzymatic Assay for human Beta-secretase (BACE) (AID 2283140);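 note: hits are inhibitors that reduce fluorescent substrate signal versus DMSO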
Summary of the method: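 Compounds were first tested in duplicate at 25 uM, then actives in concentration series, against recombinant BACE1 from SF9 cells. Enzyme activity was measured by fluorescence intensity 1 hour after dosing, with DMSO as negative control.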

Chain of human Esterase Plasma (ES), BCHE (gene 590) (P06276 whole entry, looked up): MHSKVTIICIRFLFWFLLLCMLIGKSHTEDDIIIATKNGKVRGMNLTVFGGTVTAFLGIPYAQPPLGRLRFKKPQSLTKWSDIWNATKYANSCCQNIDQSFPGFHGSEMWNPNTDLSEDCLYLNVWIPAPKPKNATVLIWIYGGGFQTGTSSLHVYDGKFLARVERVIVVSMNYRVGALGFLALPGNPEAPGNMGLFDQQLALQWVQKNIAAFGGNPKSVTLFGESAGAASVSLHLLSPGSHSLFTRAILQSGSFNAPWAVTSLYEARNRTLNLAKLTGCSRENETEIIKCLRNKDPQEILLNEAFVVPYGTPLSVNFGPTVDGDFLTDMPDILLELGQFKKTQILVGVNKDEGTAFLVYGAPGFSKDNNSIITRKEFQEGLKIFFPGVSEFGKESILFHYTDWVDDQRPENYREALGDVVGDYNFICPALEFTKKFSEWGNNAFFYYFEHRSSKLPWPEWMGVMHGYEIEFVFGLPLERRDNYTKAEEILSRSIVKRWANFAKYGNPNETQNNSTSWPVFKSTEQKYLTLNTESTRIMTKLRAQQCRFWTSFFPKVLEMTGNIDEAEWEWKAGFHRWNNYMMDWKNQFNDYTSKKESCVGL
Chain of human Casein Kinase 1-delta (CK1D), CSNK1D (gene 1453) (P48730 whole entry, looked up): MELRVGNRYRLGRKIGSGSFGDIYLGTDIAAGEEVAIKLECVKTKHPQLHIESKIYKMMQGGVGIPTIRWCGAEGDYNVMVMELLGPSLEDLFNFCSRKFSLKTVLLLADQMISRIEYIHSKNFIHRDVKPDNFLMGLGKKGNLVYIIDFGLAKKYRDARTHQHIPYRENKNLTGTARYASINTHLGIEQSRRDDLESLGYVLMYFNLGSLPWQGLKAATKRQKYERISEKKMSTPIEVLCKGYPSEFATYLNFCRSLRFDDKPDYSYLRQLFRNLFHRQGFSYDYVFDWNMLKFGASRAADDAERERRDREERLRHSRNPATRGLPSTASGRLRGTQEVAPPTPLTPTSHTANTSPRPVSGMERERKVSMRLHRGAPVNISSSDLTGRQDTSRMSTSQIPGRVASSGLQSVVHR
Chain of human Epidermal Growth Factor Receptor (EGFR), EGFR (gene 1956) (P00533 whole entry, looked up): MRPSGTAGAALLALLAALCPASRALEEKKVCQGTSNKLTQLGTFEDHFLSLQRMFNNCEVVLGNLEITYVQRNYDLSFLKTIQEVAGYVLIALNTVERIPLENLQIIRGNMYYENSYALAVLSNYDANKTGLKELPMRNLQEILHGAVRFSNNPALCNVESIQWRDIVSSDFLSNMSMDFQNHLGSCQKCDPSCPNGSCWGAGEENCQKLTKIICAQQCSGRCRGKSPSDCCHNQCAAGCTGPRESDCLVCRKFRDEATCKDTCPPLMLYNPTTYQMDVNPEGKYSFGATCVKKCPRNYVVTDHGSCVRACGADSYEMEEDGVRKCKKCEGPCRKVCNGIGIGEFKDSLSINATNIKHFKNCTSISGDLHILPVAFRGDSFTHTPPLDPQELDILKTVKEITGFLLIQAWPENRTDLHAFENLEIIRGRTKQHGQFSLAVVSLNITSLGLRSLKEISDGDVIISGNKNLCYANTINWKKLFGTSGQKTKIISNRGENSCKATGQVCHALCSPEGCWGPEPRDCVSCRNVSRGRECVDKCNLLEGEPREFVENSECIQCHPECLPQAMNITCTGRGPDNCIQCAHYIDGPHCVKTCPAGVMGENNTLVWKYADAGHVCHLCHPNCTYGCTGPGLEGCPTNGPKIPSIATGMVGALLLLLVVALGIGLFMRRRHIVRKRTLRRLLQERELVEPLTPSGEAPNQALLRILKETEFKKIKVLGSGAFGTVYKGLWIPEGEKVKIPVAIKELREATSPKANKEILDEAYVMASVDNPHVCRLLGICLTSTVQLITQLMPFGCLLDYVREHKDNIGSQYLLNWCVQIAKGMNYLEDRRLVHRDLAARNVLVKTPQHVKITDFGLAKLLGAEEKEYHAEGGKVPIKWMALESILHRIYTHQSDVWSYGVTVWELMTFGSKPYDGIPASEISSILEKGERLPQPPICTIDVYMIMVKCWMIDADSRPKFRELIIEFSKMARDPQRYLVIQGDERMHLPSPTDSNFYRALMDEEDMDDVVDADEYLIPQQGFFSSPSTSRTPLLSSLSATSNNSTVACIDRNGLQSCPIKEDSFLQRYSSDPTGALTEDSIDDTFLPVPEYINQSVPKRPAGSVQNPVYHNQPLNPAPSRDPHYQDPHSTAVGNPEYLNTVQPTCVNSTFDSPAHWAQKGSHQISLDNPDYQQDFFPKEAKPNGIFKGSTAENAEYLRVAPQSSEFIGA
Chain of human Beta-secretase (BACE), BACE1 (gene 23621) (P56817 whole entry, looked up): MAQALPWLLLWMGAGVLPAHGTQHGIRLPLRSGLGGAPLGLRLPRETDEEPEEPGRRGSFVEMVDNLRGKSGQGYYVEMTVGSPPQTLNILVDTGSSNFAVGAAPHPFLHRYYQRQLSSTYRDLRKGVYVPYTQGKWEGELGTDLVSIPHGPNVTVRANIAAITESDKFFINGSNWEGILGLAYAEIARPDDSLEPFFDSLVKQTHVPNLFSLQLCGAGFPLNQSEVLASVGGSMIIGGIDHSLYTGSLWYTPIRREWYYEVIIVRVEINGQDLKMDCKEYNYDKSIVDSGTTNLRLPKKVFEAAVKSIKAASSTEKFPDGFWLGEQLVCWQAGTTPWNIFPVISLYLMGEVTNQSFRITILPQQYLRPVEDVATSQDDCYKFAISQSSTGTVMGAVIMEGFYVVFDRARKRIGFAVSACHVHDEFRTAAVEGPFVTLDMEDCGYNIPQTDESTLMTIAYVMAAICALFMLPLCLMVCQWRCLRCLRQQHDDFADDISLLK
Chain of human Caspase 2 (CASP2), CASP2 (gene 835) (P42575 whole entry, looked up): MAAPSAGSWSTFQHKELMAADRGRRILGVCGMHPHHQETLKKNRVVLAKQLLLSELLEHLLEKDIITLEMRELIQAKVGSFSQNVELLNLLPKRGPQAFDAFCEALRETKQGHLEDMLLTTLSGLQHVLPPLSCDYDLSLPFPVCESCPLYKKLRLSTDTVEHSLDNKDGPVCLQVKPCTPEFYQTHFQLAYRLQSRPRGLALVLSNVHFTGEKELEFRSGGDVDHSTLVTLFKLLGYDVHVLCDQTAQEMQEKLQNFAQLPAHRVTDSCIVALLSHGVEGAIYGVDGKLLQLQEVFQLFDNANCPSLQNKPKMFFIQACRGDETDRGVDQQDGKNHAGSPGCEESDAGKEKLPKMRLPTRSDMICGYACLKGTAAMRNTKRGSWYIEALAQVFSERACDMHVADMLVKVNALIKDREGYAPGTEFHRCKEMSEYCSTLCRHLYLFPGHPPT
Chain of human AKT serine/threonine Kinase 1 (AKT1), AKT1 (gene 207) (P31749 whole entry, looked up): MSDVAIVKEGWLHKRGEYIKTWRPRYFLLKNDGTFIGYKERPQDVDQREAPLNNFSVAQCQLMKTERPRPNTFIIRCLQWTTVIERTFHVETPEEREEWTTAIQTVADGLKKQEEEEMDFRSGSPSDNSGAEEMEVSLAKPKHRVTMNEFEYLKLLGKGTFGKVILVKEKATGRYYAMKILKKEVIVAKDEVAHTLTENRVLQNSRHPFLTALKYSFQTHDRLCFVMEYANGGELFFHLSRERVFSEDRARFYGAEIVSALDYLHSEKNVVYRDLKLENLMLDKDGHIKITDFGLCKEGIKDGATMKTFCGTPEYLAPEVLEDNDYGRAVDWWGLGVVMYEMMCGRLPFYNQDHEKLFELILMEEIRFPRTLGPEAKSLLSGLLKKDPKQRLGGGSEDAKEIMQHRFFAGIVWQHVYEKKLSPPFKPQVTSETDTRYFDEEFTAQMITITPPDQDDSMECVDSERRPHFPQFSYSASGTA
Chain of human Dual Specificity Protein Phosphatase 3 (DUSP3), DUSP3 (gene 1845) (P51452 whole entry, looked up): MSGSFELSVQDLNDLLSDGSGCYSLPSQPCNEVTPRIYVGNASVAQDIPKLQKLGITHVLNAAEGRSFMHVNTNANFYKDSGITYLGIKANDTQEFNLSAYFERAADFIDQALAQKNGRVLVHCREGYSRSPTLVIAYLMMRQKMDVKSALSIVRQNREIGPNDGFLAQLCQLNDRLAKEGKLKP
Chain of human Acetylcholinesterase (AChE), ACHE (gene 43) (P22303 whole entry, looked up): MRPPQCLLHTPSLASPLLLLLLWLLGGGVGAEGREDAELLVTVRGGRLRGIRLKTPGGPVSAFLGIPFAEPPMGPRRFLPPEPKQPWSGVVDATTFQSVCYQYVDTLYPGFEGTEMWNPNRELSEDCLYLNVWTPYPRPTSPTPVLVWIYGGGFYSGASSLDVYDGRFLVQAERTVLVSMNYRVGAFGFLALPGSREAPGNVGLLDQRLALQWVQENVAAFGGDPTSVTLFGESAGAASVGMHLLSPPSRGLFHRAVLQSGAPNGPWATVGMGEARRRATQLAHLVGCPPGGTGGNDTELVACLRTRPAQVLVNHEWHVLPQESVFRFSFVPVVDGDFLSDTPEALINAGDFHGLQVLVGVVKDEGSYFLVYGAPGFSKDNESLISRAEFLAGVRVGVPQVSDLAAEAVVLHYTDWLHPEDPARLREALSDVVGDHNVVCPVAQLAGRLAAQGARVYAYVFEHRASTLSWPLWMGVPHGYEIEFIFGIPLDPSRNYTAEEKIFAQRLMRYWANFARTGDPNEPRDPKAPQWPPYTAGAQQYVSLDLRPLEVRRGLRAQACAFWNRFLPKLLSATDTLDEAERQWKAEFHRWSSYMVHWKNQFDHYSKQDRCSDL
Chain of human Caspase 5 (CASP5), CASP5 (gene 838) (P51878 whole entry, looked up): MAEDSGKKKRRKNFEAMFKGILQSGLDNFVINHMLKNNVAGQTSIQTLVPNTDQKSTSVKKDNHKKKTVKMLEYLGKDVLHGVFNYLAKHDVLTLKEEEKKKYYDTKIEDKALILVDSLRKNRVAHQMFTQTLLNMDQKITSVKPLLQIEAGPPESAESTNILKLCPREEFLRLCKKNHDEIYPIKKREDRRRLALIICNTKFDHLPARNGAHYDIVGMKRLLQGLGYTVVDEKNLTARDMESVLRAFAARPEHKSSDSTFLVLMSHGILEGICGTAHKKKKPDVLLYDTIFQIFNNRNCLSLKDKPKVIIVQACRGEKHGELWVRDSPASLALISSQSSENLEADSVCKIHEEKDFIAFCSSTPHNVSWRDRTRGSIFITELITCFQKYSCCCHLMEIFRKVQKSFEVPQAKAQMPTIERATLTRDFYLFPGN

`Cc1cccc(N)c1` was tested, and the outcome [1] was “inactive”.

With `CC(Cl)(Cl)C(=O)O` the outcome [2] was “inactive” and the outcome [3] was “inactive”.

`O=[N+]([O-])c1ccccc1` was tested, and the outcome [4] was “inactive”.

`ClC1=C(Cl)C2(Cl)C3C(Cl)C(Cl)CC3C1(Cl)C2(Cl)Cl` (stereo not given) was tested, and the outcome [5] was “inactive”.

In the case of `CCCCN(CCCC)SN(C)C(=O)Oc1cccc2c1OC(C)(C)C2`, the AC50 [6] is reported as 1.31 µM (active), the outcome [2] is reported as “inactive” and the outcome [7] is reported as “inactive”.

With `CCOP(=S)(S)OCC` the outcome [8] was “inactive” and the AC50 [9] was 19.9 µM (active).

In the case of `O=P(OCC(Br)CBr)(OCC(Br)CBr)OCC(Br)CBr` (stereo not given), the AC50 [10] is reported as 14.3 µM (active).

For `NNC(N)=S`, the outcome [10] was “inactive”.

In the case of `Cc1ccc(O)cc1C`, the outcome [4] is reported as “inactive” and the outcome [5] is reported as “inactive”.

In the case of `Nc1ccc2ccccc2c1`, the AC50 [7] is reported as 13.7 µM (active).
